Shown are actives, neighbours in structure and some others; about 6.2% of the full set was active somewhere.
HCMV antiviral – human cytomegalovirus inhibition | HFF cells, HCMV-luciferase reporter, 72 h; active compounds read low | activity change, negative = inhibition, % at 57.5 µM | hit rate 4.5% among 410,000; in the data active = activity change below about -60%; inconclusive = no clear call, values can overlap the other calls; inactive = above about -39%
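HFF cells seeded 16 h at 37C, treated with compounds, infected with luciferase-reporter HCMV at MOI 1 PFU/cell; luciferase read at 72 h post infection, normalized to buffer-only and Salinomycin controls.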
FMDV inh – blocks foot and mouth disease virus. FMDV antiviral cell-based qHTS. Potency, µM (series often up to 57.9 µM), without a hit: at the highest dose activity change, negative = inhibition, hits mostly inhibitors. hit rate 1.2% among 410,000. AID 1159524; calls by dose curve; tested in HEK293T cells; also: read-out not given here; potency is read from the fitted curve at half-maximal effect; nearly all actives have a fitted effect of over 45% in size
MARV entry inh – blocks Marburg virus binding to or entry into cells; hit rate 1.8% among 300,000; Potency, µM (doses to about 37.8 µM), inactives show at the top dose activity change, negative = inhibition, hits mostly inhibitors; AID 540276; Marburg virus pseudotyped entry inhibition, cell reporter; calls by dose curve; tested in HEK293 cells; also: potency is read from the fitted curve at half-maximal effect
Lassa entry inh – inhibitors of Lassa virus binding or cell entry; Lassa virus pseudotype entry inhibition, cell reporter; Potency, µM (doses to about 37.9 µM), inactives show at the highest dose activity change, negative = inhibition, hits mostly inhibitors; hit rate 1.2% among 300,000; calls by dose curve; tested in HEK293 cells; also: potency is read from the fitted curve at half-maximal effect; nearly all actives have a fitted effect of over 50% in size
Numbers without * were called inactive; ? = inconclusive; / = no result given; ! = not active in a repeat; [ ] = another dose, or the depositor's remark. % is scaled to controls: 0 for no effect and ±100 for the full control effect.

SMILES | HCMV antiviral | FMDV inh | MARV entry inh | Lassa entry inh
O=c1oc2ccccc2cc1-c1nc(-c2cccc(Cl)c2)cs1 | 13 | -31% | / | 8%[46.1 µM]
CC1CCN(S(=O)(=O)c2ccc3c(c2)oc(=O)n3CC(=O)NCc2ccc(F)cc2)CC1 | -97* | -15% | ? | -15%[46.1 µM]
Cc1nc(Sc2ccc(Br)cc2)c(C#N)c(C)c1[N+](=O)[O-] | -77* | 20µM* | ? | ?
Cc1ccc(-n2nc(C)c(NC(=O)CCl)c2C)cc1 | -101* | -25% | ? | 10µM*
O=C(NCCCN1CCCCC1)c1cc(Sc2ccc(Cl)cc2)nc2ccccc12 | -71* | -17% | / | 19%[46.1 µM]
CC(=O)N1c2ccc(S(=O)(=O)NCC3CCC(C(=O)NC(C)(C)C)CC3)cc2CC1C (configuration not stated) | 7 | -3% | / | 0%[46.1 µM]
Cc1cccc(N2O[C@H]3C=C[C@@H]2C3)n1 | 38 | / | / | /
Nc1ccccc1C(=O)NC(=O)Nc1ccc(Oc2ncc(Br)cn2)c(Cl)c1 | -87* | -18% | -20% | ?
CCOC(=O)C(Oc1ccc2c(-c3ccc(OC)cc3)cc(=O)oc2c1C)c1ccccc1 (configuration not stated) | -24 | ? | ? | 13µM*
COc1cc(OC)cc(C(=O)OCC(=O)Nc2cccc(S(=O)(=O)NC3=NCCCCC3)c2)c1 | -18 | 22µM* | ? | 18%
CC(C)OCCCNC(=O)c1ccc(CSc2nc3cccnc3n2Cc2ccccc2)cc1 | -98* | -22% | / | 2%[46.1 µM]
Cc1cccc(C(=O)OCC(=O)N2CC(C)CC(C)C2)c1C (configuration not stated) | -17 | 19% | ? | -3%[46.1 µM]
COC(=O)c1[nH]c2ccc(C)cc2c1NC(=O)CN1CCN(c2ccccc2)CC1 | -65* | ? | ? | ?
Cc1cc(C)nc(N(C#N)CC(=O)N(c2ccccc2)C(C)C)n1 | 9 | 0% | 13% | 2%
CNCCC(Oc1ccccc1OC)c1ccccc1 (configuration not stated) | -16 | -19% | 18µM* | ?
COc1ccc(NC(=O)Nc2cc(C)cc(C)c2)cn1 | -22 | -3% | 8%[46.1 µM] | 9%[46.1 µM]
COc1cccc(Nc2ncnc3ccccc23)c1 | -10 | / | -22% | 15%
O=C(COc1coc(CN2CCN(c3ccccc3)CC2)cc1=O)NC1CCCC1 | -24 | -24% | -23% | 11%
COC(=O)C1C(=O)C2=C(CC1C)NC(=O)CC2c1ccccc1 (configuration not stated) | 8 | -13% | 28% | 4%
O=C(COC(=O)c1ccc(Br)o1)NCc1cccs1 | 12 | -10% | 3% | -9%
CCc1cccc2c1NC(=O)C21N2CCCC2C(C(=O)c2ccc3ccccc3c2)C12C(=O)Nc1ccccc12 (configuration not stated) | -93* | -21% | 10µM* | ?
COc1ccc2cc(C(=O)C3CCCN(C(=O)CSc4nnc(C)o4)C3)ccc2c1 (configuration not stated) | -66* | -23% | ? | -23%[46.1 µM]
c1ccc(SC23CCCCN(CCC2)C32OCCO2)cc1 (configuration not stated) | 6 | -21% | / | /
CCOc1ccc(C(C(=O)NCC2CCCO2)N(C(=O)c2snc(C(N)=O)c2N)c2ccc3c(c2)OCCO3)cc1 (configuration not stated) | -8 | -10% | ? | ?
COc1ccc(S(=O)(=O)N2CCCCC2)cc1NC(=O)Cn1c(=O)cnc2ccccc21 | -24 | -18% | 8% | -11%
SMILES | HCMV antiviral | FMDV inh | MARV entry inh | Lassa entry inh
CC(C)C[C@H](NC(=O)NCc1ccc(Cl)cc1)C(=O)O | 19 | 0% | 12% | 6%
O=C(c1ccccc1)c1coc2c1C(=O)c1ccccc1C2=O | 72 | ? | ? | /
Cn1c(=O)n(C)c2cc(NC(=O)CCl)ccc21 | -104* | ? | ? | 18µM*
CC(C)(CO)N1CCN(C(=S)Nc2ccccc2)CC1 | -9 | 22µM* | / | /
CCN1CCN(Cc2ccc(C)cc2C)CC1 | 8 | -24% | -12% | -28%
COc1ccc(CCN(C)c2ccc(S(=O)(=O)N3CCCC3)cc2[N+](=O)[O-])cc1OC | ? | ? | -32% | ?
COC(=O)c1ccc(CN2CCOc3ccc(CN4CCC(O)(c5cccnc5)CC4)cc3C2)cc1 | / | 18µM* | / | /
CCCN(CCC)CCc1ccc(O)c(O)c1 | / | -9% | 1µM*! | 24%
COc1ccccc1NC(=O)Cn1nc(-c2ccncc2)nc1SCC(=O)NC1CCCC1 | -76* | -15% | ? | -16%
COC(=O)C1=C(C)N(Cc2ccccc2)C(=NCC(C)C)N[C@H]1c1cccc(F)c1 | -30 | -6% | / | /
CCOC(=O)c1nnc(-c2ccccc2)nc1Sc1ccccc1Cl | 112 | 25µM* | ? | -21%

Screening data as filed in PubChem.
